Source: article PMC5540273 (PLoS ONE, 2017)
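Further: KINOMEscan kinase panel screen.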

The molecules below were run on CDK9. Conditions: concentration: 1 μM,replicates: in singlicate; n = 1.
`Cc1n[nH]c2ccc(-c3cc(OC[C@@H](N)Cc4ccccc4)cnc3-c3ccoc3)cc12.O=C(O)C(F)(F)F.O=C(O)C(F)(F)F` [GSK507358] was tested, and the “%Inh” value was 0%.
With `CC(C)Nc1cc(-c2ccc3c(N)n[nH]c3c2)nc(N)n1` [GSK2221681] the “%Inh” value was 0%.
In the case of `CNC(=O)c1ccccc1Sc1ccc2c(/C=C/c3ccccn3)n[nH]c2c1`, the “%Inh” value is reported as 0%.
For `Cl.Cl.NC[C@H](Cc1ccc(C(F)(F)F)cc1)NC(=O)c1cc(Br)c(-c2ccnc3[nH]ccc23)s1` [GSK1487252], the “%Inh” value was 0%.
In the case of `Cl.Cl.Nc1nc(-c2ccc3c(N)n[nH]c3c2)cc(N2CCCC(NC(=O)c3ccccc3)C2)n1` (stereo not drawn) [GSK2286775], the “%Inh” value is reported as 0%.
With `O=C(NCCCN1CCOC1=O)c1cnc(NCc2cc(Cl)ccc2Cl)nc1NC1CCCC1` the “%Inh” value was 5%.
In the case of `CN(C)CC(O)COc1ccc(Nc2nccc(-c3cnn4nc(N5CCOCC5)ccc34)n2)cc1` (stereo not drawn) [GW767488], the “%Inh” value is reported as 49%.
In the case of `Cc1ccc(-n2nc(C(C)(C)C)cc2NC(=O)Nc2ccc(OCCN3CCOCC3)c3ccccc23)cc1` [GW839464], the “%Inh” value is reported as 0%.
`Cc1cc(C(=O)Nc2ccc(Oc3ccc4nc(NC(=O)C5CC5)cn4n3)cc2)nn1-c1ccccc1` was tested, and the “%Inh” value was 21%.
With `C=CC(=O)Nc1cc2c(Nc3ccc(F)c(Cl)c3)ncnc2cc1OCCCN1CCOCC1` [GW781483] the “%Inh” value was 0%.
For `Cc1cc2cn[nH]c2cc1-c1cccc2c(N)c(C(N)=O)nnc12`, the “%Inh” value was 5%.
With `C[C@@H]1CCN(C(=O)CC#N)C[C@@H]1N(C)c1ncnc2[nH]ccc12` the “%Inh” value was 0%.
In the case of `CC(C)N1C(=O)Cc2cc(Nc3ncc(C(F)(F)F)c(NCc4cccc(S(C)(=O)=O)c4)n3)ccc21`, the “%Inh” value is reported as 19%.
In the case of `C[C@H]1Oc2cc(cnc2N)-c2c(nn(C)c2C#N)CN(C)C(=O)c2ccc(F)cc21`, the “%Inh” value is reported as 1%.
`Cc1occc1-c1nc(N)c(OC[C@@H](N)Cc2c[nH]c3ccccc23)cc1-c1cc2c(C)n[nH]c2cn1` [GSK1660450] was tested, and the “%Inh” value was 22%.
For `Cc1ccc2c(-c3ccncc3)c(-c3ccc(F)cc3)nn2c1.Cl` [GW461484], the “%Inh” value was 0%.
For `CCN(CC)CCCCNc1ncc2cc(-c3c(Cl)cccc3Cl)c(NC(=O)NC(C)(C)C)nc2n1`, the “%Inh” value was 0%.
With `CCN(CC)CCOc1ccc(Nc2ncc3cc(-c4c(Cl)cccc4Cl)c(=O)n(C)c3n2)cc1` [SB-601273] the “%Inh” value was 20%.
With `NC(=O)c1cc(-c2ccccc2)cc2c(C3CCNCC3)c[nH]c12` [GSK301362] the “%Inh” value was 0%.
In the case of `CCn1c(-c2nonc2N)nc2c(C#CC(C)(C)O)nc(OCCN)cc21.Cl.Cl` [GSK902056], the “%Inh” value is reported as 0%.
With `O=C(NCCNc1ccnc(NCc2ccc(F)cc2)n1)c1cc2ccccc2s1` [GSK1379944] the “%Inh” value was 0%.
With `Cl.Oc1cc(-c2nc(-c3ccccc3)[nH]c2-c2ccncc2)ccc1Cl` [SB-386023] the “%Inh” value was 0%.
For `COc1ccc(C[C@@H](CN)NC(=O)c2cc(Br)c(-c3ccnc4[nH]ccc34)s2)cc1.Cl.Cl` [GSK1389063], the “%Inh” value was 37%.
`Cl.Cl.NC[C@H](CC1CCCCC1)NC(=O)c1cc(Br)c(-c2ccnc3[nH]ccc23)s1` [GSK1581427] was tested, and the “%Inh” value was 5%.
`CN(C)CCOc1ccc(-c2cc(-c3c[nH]nc3-c3ccccn3)ccn2)cc1` [GW835314] was tested, and the “%Inh” value was 0%.
For `C[C@@H](Oc1cc(-c2cnn(C3CCNCC3)c2)cnc1N)c1c(Cl)ccc(F)c1Cl`, the “%Inh” value was 12%.
With `Nc1nc(Nc2ccccc2)cc(-c2ccc3c(N)n[nH]c3c2)n1` [GSK2225749] the “%Inh” value was 0%.
